Values without a mark were called inactive. Results filed as inconclusive are left out. A call without a number means that no potency is given here. Activity calls are given as the source filed them. Unless noted, calls follow the shape of the dose curve; as a rule, active = well fitted curve in the direction sought with a large enough effect; inconclusive = small, poorly fitted or top-dose-only effect, or another doubt; inactive = no such curve, though single readings can be large; an effect the other way counts as inactive or inconclusive.

15 molecules from PubChem BioAssay (NCATS) can be followed below.

Test [1] in a line: P-glycoprotein substrates identified in KB-8-5-11 adenocarcinoma cell line, qHTS therapeutic library screen (AID 1346987). Also: nearly all actives have a fitted effect of over 65% in size. In short, it runs like this: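 Luminescence from CellTiter-Glo, read 5 min after addition, quantified survival of KB-8-5-11 (P-gp-overexpressing) cells exposed to compounds for 72 h. AC50 was derived from concentration-response curves.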
In general terms: qHTS replaces the single test concentration by a dilution series.

Test [2] is described as follows: Natriuretic polypeptide receptor (hNpr1) antagonism - Pilot counterscreen GloSensor control cell line (AID 1347045; calls by dose curve; also: series mostly up to about 38 µM). In outline:
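Cells were first seeded and incubated overnight at 37C, then loaded with 2% GloSensor substrate for 2 h. Compounds were added for 30 min at room temperature, followed by a baseline read, 50 uM SNP and a final read after 20 min.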
In general terms: A counterscreen serves to expose hits that act by an unwanted route or on another target.

Test [3] addresses Atrial natriuretic peptide receptor 2 (Homo sapiens) (UniProt P20594). The test can be described thus: Natriuretic polypeptide receptor (hNpr2) antagonism - Pilot subtype selectivity assay (AID 1347050; calls by dose curve). In short, it runs like this: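 Read-out: GloSensor luminescence (CCD imager), baseline vs post-stimulation. HEK293 cells expressing hNpr2; compounds pre-incubated 30-50 min at ambient temperature; hNppC 1 nM final, 20 min.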

Test [4] can be described thus: NS1 protein of Zika virus - qHTS assay to identify small molecule inhibitors in human HEK 293 cells (AID 1347053). Also: series mostly up to about 46 µM; nearly all actives have a fitted effect of over 55% in size. In short, it runs like this:
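In this cell-based screen, HEK 293 cultures received compound for one hour before Zika MR766 at MOI = 0.5. NS1 was quantified 24 hours later by TR-FRET, normalized to virus-free wells and infected wells.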

The target of test [5] is T1, Tyrosine-protein phosphatase non-receptor type substrate 1 (Homo sapiens) + Leukocyte surface antigen CD47 (Homo sapiens) (UniProt P78324+Q08722). The test is described as follows: CD47-SIRPalpha protein protein interaction - LANCE assay qHTS validation (AID 1347057; active = well fitted curve in the direction sought with a large enough effect in the signal ratio, with a control signal flat, not every such curve was filed as active; the % refers to the signal ratio; also: series mostly up to about 38 µM). In outline: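 Inhibition of soluble CD47/SIRPalpha ectodomain association by titrated compounds, measured as 665/615 nm time-resolved FRET ratio after sequential 30 min room-temperature incubations.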
T1 sequence (P78324 whole entry, looked up, the tested form may be a part): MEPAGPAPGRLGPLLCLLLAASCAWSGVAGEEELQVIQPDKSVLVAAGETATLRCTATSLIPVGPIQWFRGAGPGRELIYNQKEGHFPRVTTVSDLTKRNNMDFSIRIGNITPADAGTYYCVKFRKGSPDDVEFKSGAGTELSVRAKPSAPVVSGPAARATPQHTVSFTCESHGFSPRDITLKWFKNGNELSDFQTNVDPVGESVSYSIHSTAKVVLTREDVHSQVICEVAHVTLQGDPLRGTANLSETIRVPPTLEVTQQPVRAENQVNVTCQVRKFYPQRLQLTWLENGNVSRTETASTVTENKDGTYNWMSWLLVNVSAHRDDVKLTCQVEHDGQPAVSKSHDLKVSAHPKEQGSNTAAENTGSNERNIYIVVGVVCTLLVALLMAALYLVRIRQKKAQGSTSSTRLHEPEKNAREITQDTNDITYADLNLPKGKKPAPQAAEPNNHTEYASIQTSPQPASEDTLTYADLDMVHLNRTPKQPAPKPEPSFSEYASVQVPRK
T1 sequence (Q08722 whole entry, looked up, the tested form may be a part): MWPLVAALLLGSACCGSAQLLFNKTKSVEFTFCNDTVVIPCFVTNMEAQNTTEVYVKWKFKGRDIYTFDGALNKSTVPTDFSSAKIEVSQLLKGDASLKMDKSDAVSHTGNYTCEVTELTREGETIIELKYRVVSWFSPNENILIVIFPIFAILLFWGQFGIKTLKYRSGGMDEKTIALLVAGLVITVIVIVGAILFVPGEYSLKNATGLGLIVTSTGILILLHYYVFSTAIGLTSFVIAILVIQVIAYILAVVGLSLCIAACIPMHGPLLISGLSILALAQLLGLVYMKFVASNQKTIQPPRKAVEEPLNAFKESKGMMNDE
For orientation: In TR-FRET formats the signal depends on donor and acceptor labels being close together.

Test [6] addresses T1, Tyrosine-protein phosphatase non-receptor type substrate 1 (Homo sapiens) + Leukocyte surface antigen CD47 (Homo sapiens). The test can be described thus: CD47-SIRPalpha protein protein interaction - HTRF assay qHTS validation (AID 1347058; active = well fitted curve in the direction sought with a large enough effect in the signal ratio, not every such curve was filed as active; the % refers to the signal ratio; also: series mostly up to about 38 µM). In outline: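 Soluble extracellular domains (6His-CD47, Avi-tag-biotinylated SIRPalpha) in PBS pH 7.4 with 0.05% IGEPAL CA-630. Compounds were preincubated 30 min at RT with CD47 and anti-His-Eu, then SIRPalpha and SAV-XL665 were added. TR-FRET 665/615 ratio.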

For test [7] the target is unchanged. The test is described as follows: CD47-SIRPalpha protein protein interaction - Alpha assay qHTS validation (AID 1347059).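 Also: bead proximity luminescence from CD47 binding SIRPalpha after compound preincubation with SIRPalpha.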 In outline:
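In PBS (pH 7.4) with 0.05% IGEPAL CA-630, compound is preincubated with biotin-Avi-SIRPalpha ectodomain before His-CD47 ectodomain and affinity beads are added. Light-protected room-temperature incubations; AlphaScreen readout.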

For test [8], the target named is Parathyroid hormone/parathyroid hormone-related peptide receptor (Homo sapiens) (UniProt Q03431). The test is described as follows: qHTS for PTHR1 Agonists: Optimization Screen against the NCGC LOPAC library (AID 1347079).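 Also: GloSensor cAMP luminescence in HEK-293 GP2 cells expressing human PTHR1 with IBMX.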 In outline:
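HEK-293 GP2 cells, PTHR1 + GloSensor cAMP; 3000 cells/well, o/n. Luciferin + IBMX 0.5mM each (stock), 1 hr 37C. Cpd titration, 1 hr 37C. Lum after 15 min RT. Ctrl M-PTH(1-15) top 10uM.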

Sequence of Parathyroid hormone/parathyroid hormone-related peptide receptor (Homo sapiens) (Q03431 whole entry, looked up): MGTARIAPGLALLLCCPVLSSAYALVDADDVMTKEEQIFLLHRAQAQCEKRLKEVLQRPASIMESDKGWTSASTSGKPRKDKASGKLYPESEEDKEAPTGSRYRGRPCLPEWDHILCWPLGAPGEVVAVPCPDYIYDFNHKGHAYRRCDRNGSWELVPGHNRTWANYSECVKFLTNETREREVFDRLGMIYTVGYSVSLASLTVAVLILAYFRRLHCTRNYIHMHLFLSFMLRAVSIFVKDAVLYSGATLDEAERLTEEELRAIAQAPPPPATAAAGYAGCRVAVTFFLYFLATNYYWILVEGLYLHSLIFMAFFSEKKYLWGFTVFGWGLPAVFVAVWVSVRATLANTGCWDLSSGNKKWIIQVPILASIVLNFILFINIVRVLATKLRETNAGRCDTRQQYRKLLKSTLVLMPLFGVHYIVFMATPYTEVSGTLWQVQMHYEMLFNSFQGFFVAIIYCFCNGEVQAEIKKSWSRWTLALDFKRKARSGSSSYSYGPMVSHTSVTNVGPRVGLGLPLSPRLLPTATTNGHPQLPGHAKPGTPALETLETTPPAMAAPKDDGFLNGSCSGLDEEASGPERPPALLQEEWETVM
Sequence of Atrial natriuretic peptide receptor 2 (Homo sapiens) (P20594 whole entry, looked up): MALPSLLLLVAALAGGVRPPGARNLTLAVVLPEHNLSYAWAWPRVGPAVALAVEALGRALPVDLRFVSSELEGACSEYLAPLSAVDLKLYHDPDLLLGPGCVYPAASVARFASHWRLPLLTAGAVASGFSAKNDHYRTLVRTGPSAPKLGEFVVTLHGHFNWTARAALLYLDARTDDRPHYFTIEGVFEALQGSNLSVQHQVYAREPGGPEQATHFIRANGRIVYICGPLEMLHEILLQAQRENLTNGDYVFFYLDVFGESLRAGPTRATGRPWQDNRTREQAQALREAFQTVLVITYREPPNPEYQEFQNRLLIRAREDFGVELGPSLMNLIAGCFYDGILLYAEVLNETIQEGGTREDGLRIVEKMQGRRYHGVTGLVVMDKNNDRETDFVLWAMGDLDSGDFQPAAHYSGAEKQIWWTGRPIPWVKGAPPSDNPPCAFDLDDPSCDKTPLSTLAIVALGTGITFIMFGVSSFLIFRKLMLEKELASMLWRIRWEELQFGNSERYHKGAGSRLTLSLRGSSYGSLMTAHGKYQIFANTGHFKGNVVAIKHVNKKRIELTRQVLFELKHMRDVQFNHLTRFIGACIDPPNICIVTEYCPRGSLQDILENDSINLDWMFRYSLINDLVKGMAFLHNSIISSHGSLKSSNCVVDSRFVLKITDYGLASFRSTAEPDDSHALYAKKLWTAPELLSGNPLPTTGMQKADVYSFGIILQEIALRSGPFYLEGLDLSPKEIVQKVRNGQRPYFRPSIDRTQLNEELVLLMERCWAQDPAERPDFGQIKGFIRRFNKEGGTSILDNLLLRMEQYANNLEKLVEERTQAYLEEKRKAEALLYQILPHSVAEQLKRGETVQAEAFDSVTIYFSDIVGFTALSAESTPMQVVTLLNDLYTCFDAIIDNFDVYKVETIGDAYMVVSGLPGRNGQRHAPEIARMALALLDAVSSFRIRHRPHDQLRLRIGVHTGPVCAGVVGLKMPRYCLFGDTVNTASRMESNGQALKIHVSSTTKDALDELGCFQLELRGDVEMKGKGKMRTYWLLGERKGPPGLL

As for `C[S+](CC[C@H](N)C(=O)O)C[C@H]1O[C@@H](n2cnc3c(N)ncnc32)[C@H](O)[C@@H]1O` (stereo partly specified), the Potency entry in test [1] is “inactive”.

For `Cc1onc(-c2c(F)cccc2Cl)c1C(=O)N[C@@H]1C(=O)N2[C@@H]1SC(C)(C)[C@@H]2C(=O)O`, in test [1], the Potency result was “inactive”.

For the molecule `COc1cc(/C=C/C(=O)N2CCN(CC(=O)N3CCCC3)CC2)cc(OC)c1OC`, in test [1], the Potency result was “inactive”.

In the case of `CC1(C)[C@@H](O[C@H]2O[C@H](C(=O)O)[C@@H](O)[C@H](O)[C@H]2O[C@@H]2O[C@H](C(=O)O)[C@@H](O)[C@H](O)[C@H]2O)CC[C@]2(C)[C@H]3C(=O)C=C4[C@@H]5C[C@@](C)(C(=O)O)CC[C@]5(C)CC[C@@]4(C)[C@]3(C)CC[C@@H]12`, the Potency result in test [1] was “inactive”.

Turning to `CC(C)Cc1ccc([C@H](C)C(=O)O)cc1`, the Potency entry in test [1], in test [2], in test [3], in test [4], in test [5] and in test [7] was “inactive” throughout. Also, the Potency entry in test [8] is “inactive”. For the same molecule, the result in test [6] was inactive.

Take `CN1[C@@H]2CC[C@H]1CC(OC(=O)C(CO)c1ccccc1)C2` (stereo partly specified): the Potency entry in test [1] was “inactive”.

For the molecule `COc1cc(/C=C/C(=O)CC(=O)/C=C/c2ccc(O)c(OC)c2)ccc1O`, the Potency result in test [1] was “inactive”.

In the case of `CC1(C)S[C@@H]2[C@H](NC(=O)[C@H](N)c3ccc(O)cc3)C(=O)N2[C@H]1C(=O)O`, in test [1], the Potency result was “inactive”.

Turning to `CO[C@H]1C[C@@H]2CC[C@@H](C)[C@@](O)(O2)C(=O)C(=O)N2CCCC[C@H]2C(=O)O[C@H]([C@H](C)C[C@@H]2CC[C@@H](O)[C@H](OC)C2)CC(=O)[C@H](C)C=C(C)[C@@H](O)[C@@H](OC)C(=O)[C@H](C)C[C@H](C)/C=C/C=CC=C1C`, the Potency entry in test [1] is “inactive”.

Take `C[N+](C)(C)CCOP(=O)(O)OP(=O)([O-])OC[C@H]1O[C@@H](n2ccc(N)nc2=O)[C@H](O)[C@@H]1O`: the Potency result in test [1], in test [2], in test [3], in test [4], in test [5] and in test [7] was “inactive” in each case. Further, the Potency result in test [8] was “inactive”. The result in test [6] was inactive.

As to `COC(=O)[C@H]1[C@H]2C[C@@H]3c4[nH]c5cc(OC)ccc5c4CCN3C[C@H]2C[C@@H](OC(=O)/C=C/c2cc(OC)c(OC)c(OC)c2)[C@@H]1OC`, the Potency entry in test [1] is “inactive”.

On to `CCCCC[C@H](O)/C=C/[C@@H]1[C@@H](C/C=C\CCCC(=O)O)[C@@H](O)C[C@H]1O`, for which the Potency result in test [1] was “inactive”.

As for `CC1(C)S[C@@H]2[C@H](NC(=O)[C@H](NC(=O)N3CCN(S(C)(=O)=O)C3=O)c3ccccc3)C(=O)N2[C@H]1C(=O)O`, the Potency entry in test [1] is “inactive”.

As to `CCN1/C(=C/C(C)=O)Sc2ccc(OC)cc21`, the Potency result in test [1], in test [2], in test [3], in test [4], in test [5] and in test [7] was “inactive” each time. In addition, the Potency entry in test [8] is “inactive”. For the same molecule, in test [6], the outcome was inactive.

Turning to `CC1(C)[C@@H](O)CC[C@]2(C)[C@H]3C(=O)C=C4[C@@H]5C[C@@](C)(C(=O)O)CC[C@]5(C)CC[C@@]4(C)[C@]3(C)CC[C@@H]12`, the Potency entry in test [1] is “inactive”.
